Test results taken from PubChem BioAssay AID1159580 (chemical genetic matrix, 2015).
In all, about 5,500 compounds went through this assay and about 2,000 (36%) were called active. Inconclusive results (about 18%) are left out. No stated cut-off is given here; in the data, active means normalized growth mostly below about 0.91 (no sharp cut-off); inconclusive means no clear call, values can overlap the other calls; inactive means mostly above about 0.92. The list shows a part of the results.

Assay: chemical genetic growth profiling, strain panel (AID 1159580);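 further: tested at 20 µM; growth read once vehicle control cultures reached saturation at 30 °C; 1 = growth at the plate median or of vehicle wells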
Conditions: S. cerevisiae deletion strains, growth OD

Measured: normalized growth

O=[N+]([O-])c1ccc(ON=C2CCCCC2)c([N+](=O)[O-])c1
active: locus YDL101C, strain DUN1, stronger effect = lower value 0.876 | locus YDR052C, strain DBF4, stronger effect = lower value 0.904 | locus YHR030C, strain SLT2, stronger effect = lower value 0.608 | locus YHR205W, strain SCH9, stronger effect = lower value 0.448 | locus YJR066W, strain TOR1 (second series), stronger effect = lower value 0.429 | locus YKL048C, strain ELM1, stronger effect = lower value 0.783 | locus YLR113W, strain HOG1, stronger effect = lower value 0.749 | locus YPL256C, strain CLN2, stronger effect = lower value 0.765
inactive: locus YAR019C, strain CDC15, stronger effect = lower value 0.982 | locus YBL105C, strain PKC1, stronger effect = lower value 0.998 | locus YBR135W, strain CKS1, stronger effect = lower value 0.997 | locus YBR136W, strain MEC1, stronger effect = lower value 0.996 | locus YBR160W, strain CDC28, stronger effect = lower value 0.997 | locus YDL017W, strain CDC7, stronger effect = lower value 0.995 | locus YDL028C, strain MPS1, stronger effect = lower value 0.988 | locus YDL108W, strain KIN28, stronger effect = lower value 1 | locus YDL132W, strain cdc53, stronger effect = lower value 0.981 | locus YDL214C, strain PRR2, stronger effect = lower value 0.875 | locus YDR054C, strain cdc34, stronger effect = lower value 0.981 | locus YDR226W, strain ADK1, stronger effect = lower value 0.987 | locus YDR477W, strain SNF1, stronger effect = lower value 0.827 | locus YER123W, strain YCK3, stronger effect = lower value 0.722 | locus YER133W, strain GLC7, stronger effect = lower value 0.786 | locus YFL009W, strain cdc4, stronger effect = lower value 0.975 | locus YFL029C, strain CAK1, stronger effect = lower value 0.987 | locus YFR003C, strain YPI1, stronger effect = lower value 0.999 | locus YFR019W, strain FAB1, stronger effect = lower value 0.887 | locus YFR028C, strain CDC14, stronger effect = lower value 0.983 | locus YGR040W, strain KSS1, stronger effect = lower value 0.84 | locus YGR052W, strain FMP48, stronger effect = lower value 0.877 | locus YGR092W, strain DBF2, stronger effect = lower value 0.602 | locus YHR079C, strain IRE1, stronger effect = lower value 0.721 | locus YHR082C, strain KSP1, stronger effect = lower value 0.966 | locus YIL147C, strain SLN1, stronger effect = lower value 0.984 | locus YJL095W, strain BCK1, stronger effect = lower value 0.568 | locus YJL128C, strain PBS2, stronger effect = lower value 0.995 | locus YJL157C, strain FAR1, stronger effect = lower value 0.84 | locus YJR016C, strain ILV3, stronger effect = lower value 0.981 | locus YJR066W, strain TOR1, stronger effect = lower value 0.801 | locus YKL067W, strain YNK1, stronger effect = lower value 0.853 | locus YKL101W, strain HSL1, stronger effect = lower value 0.879 | locus YKL193C, strain SDS22, stronger effect = lower value 0.988 | locus YKL203C, strain TOR2, stronger effect = lower value 0.797 | locus YLR133W, strain CKI1, stronger effect = lower value 0.88 | locus YLR403W, strain SFP1, stronger effect = lower value 0.798 | locus YML070W, strain DAK1, stronger effect = lower value 0.852 | locus YMR001C, strain CDC5, stronger effect = lower value 0.989 | locus YMR205C, strain PFK2 (second series), stronger effect = lower value 0.865 | locus YMR277W, strain FCP1, stronger effect = lower value 0.989 | locus YNL006W, strain LST8, stronger effect = lower value 0.991 | locus YNL020C, strain ARK1, stronger effect = lower value 0.881 | locus YNL161W, strain CBK1, stronger effect = lower value 0.984 | locus YNL183C, strain NPR1, stronger effect = lower value 0.795 | locus YNL207W, strain RIO2, stronger effect = lower value 0.969 | locus YNL222W, strain SSU72, stronger effect = lower value 1 | locus YNL307C, strain MCK1 (second series), stronger effect = lower value 0.699 | locus YOL078W, strain AVO1, stronger effect = lower value 0.993 | locus YOL136C, strain PFK27, stronger effect = lower value 0.878 | locus YOR061W, strain CKA2, stronger effect = lower value 0.865 | locus YOR119C, strain RIO1, stronger effect = lower value 0.839 | locus YOR231W, strain MKK1, stronger effect = lower value 0.776 | locus YOR329C, strain SCD5, stronger effect = lower value 0.994 | locus YPL031C, strain PHO85, stronger effect = lower value 0.808 | locus YPL153C, strain RAD53, stronger effect = lower value 0.774 | locus YPL204W, strain HRR25, stronger effect = lower value 0.74 | locus YPL209C, strain IPL1, stronger effect = lower value 0.983 | locus YPR025C, strain CCL1, stronger effect = lower value 1 | locus YPR106W, strain ISR1, stronger effect = lower value 0.976 | locus YPR111W, strain DBF20, stronger effect = lower value 0.974 | strain NNK1, stronger effect = lower value 0.975 | strain TSCII, stronger effect = lower value 0.968
